The values below come from PubChem BioAssay (NCATS).

Structures are written as SMILES. Inconclusive results are not listed. Entries that show only a call come without a potency. Calls of active or inactive are those of the source. Calls follow the shape of the dose curve; as a rule, active = well fitted cell-killing curve with a large enough effect; inconclusive = small, poorly fitted or top-dose-only effect; inactive = no such curve, though single readings can be large or run the other way.
Potency is read from the fitted curve at half-maximal effect.

The test is described as follows: qHTS of pediatric cancer cell lines to identify multiple opportunities for drug repurposing: Primary screen for Rh41 cells (AID 1347108). Also: nearly all actives have a fitted effect of over 70% in size. The following applies: Rh41 rhabdomyosarcoma viability, CellTiter-Glo luminescence, 48 h; series mostly up to 46 µM. The source says:
Drug repurposing or repositioning has been offered as a strategy for drug development in oncology programs. This approach has special potential for childhood cancers and other rare or orphan diseases, where the expected return on new drug development has been a disincentive to pharmaceuticals. […] In this project we exploit the poly-pharmacology of drugs to discover new indications via phenotypic screening of a panel of 19 well-characterized cell lines derived from solid tumors seen in children and adolescents. The goal is to identify approved drugs with previously unrecognized anticancer properties that has the potential to reveal new mechanisms and biological processes involved in carcinogenesis or drug resistance. We employed a titration-based paradigm (quantitative high-throughput screening or qHTS), where all compounds were tested at multiple concentrations for their effect on cell viability. Concentration-response curves (CRCs) were derived directly from the primary screen, and both potency and efficacy values were used to identify compounds with robust bioactivity profiles. We screened the NIH Chemical Genomics Center (NCGC) Pharmaceutical Collection (NPC) and Mechanism Interrogation Plate (MIPE) small molecule collections of approved and investigational compounds against these cell lines; and measured metabolically active cells after 48 hours of compound treatment as a proxy for cell viability. […] Assay Submitter: Nathalia J. Martinez, National Center for Advancing Translational Sciences, National Institutes of Health, Rockville, MD, USA; email: natalia.martinez@nih.gov Shen, M et al. Quantitative high-throughput phenotypic screening of pediatric cancer cell lines identifies multiple opportunities for drug repurposing. Oncotarget 2017 Dec 19;9(4):4758-4772. PMID 29435139.
The cells were obtained from University of North Carolina (UNC), Pediatric Preclinical Testing Program (PPT), and Coriell Institute (CI). qHTS cell viability assay: Cells were assayed in growth media at a density of 500-1,000 cells/well. Five microliters of cells were dispensed into 1,536-well, white, solid-bottom, TC-treated plates (Greiner Bio One) using a multidrop dispenser and incubated at 37 degrees C, 5% CO2, under a humidified atmosphere for 5 hours. Twenty-three nanoliters of compounds and controls (neutral control DMSO or positive control bortezomib at final concentration of 2.3 µM) were subsequently transferred by Kalypsys pintool. For primary screens, the MIPE collection was tested at 11-point dilutions (final concentrations range from 0.78 nM to 46 µM) and the NPC collection at 8-point dilutions (final concentrations range from 0.59 nM to 46 µM). Compounds tested in follow-up screens were assayed at 11-point dilutions. Cells were incubated for 48 hours, followed by addition of 3 µL of CellTiter-Glo (Promega). After a 15 min incubation at room temperature, samples were analyzed for luminescence intensity using a ViewLux High-throughput CCD imager equipped with clear filters.
With `COP(=S)(OC)Oc1cc(Cl)c(Cl)cc1Cl`, the Potency result is “inactive”.

Turning to `CC(C)(C)NCC(O)c1cc(Cl)c(N)c(C(F)(F)F)c1` (stereo not given), the Potency result was “inactive”.

`NC1=NC(=O)C(c2ccccc2)O1` (stereo not given): the Potency entry was “inactive”.

Consider `NCCc1ccc(O)cc1`, for which the Potency result was “inactive”.

As to `CCN[C@@H](C)Cc1cccc(C(F)(F)F)c1`, the Potency entry is “inactive”.

As to `Nc1ccc([As](=O)(O)O)cc1`, the Potency result was “inactive”.

With `CCC(C)(C)c1ccc(O)cc1`, the Potency result is “inactive”.

`CCCCC/C=C\C/C=C\C/C=C\C/C=C\CCCC(=O)NCC(=O)O`: the Potency entry is “inactive”.

Turning to `CCN[C@@H](C)Cc1ccccc1`, the Potency entry was “inactive”.

Take `CC[N+]1(CC)CCC(OC(=O)C(O)(c2ccccc2)c2ccccc2)C1` (stereo not given): the Potency result was “inactive”.

Take `CCCCCCC(=O)CCCCCC/C=C/C[C@@H](O)[C@H](O)[C@@](N)(CO)C(=O)O`: the Potency entry was “inactive”.

For the molecule `Clc1ccccc1N1CCNCC1`, the Potency entry was “inactive”.

Consider `CN1C(=O)COc2c(C(=O)NC3CN4CCC3CC4)cc(Cl)cc21` (stereo not given), for which the Potency result was “inactive”.

Take `CCC(CC)(CNC(=O)CCCO)c1cccc(OC)c1`: the Potency result was “inactive”.

As for `COC1CC(=C(c2cccs2)c2cccs2)C[N+](C)(C)C1` (stereo not given), the Potency entry is “inactive”.

Consider `CC(=O)C1CCOC1=O` (stereo not given), for which the Potency entry was “inactive”.

As for `O=C1OC(c2ccc(O)c(S(=O)(=O)O)c2)(c2ccc(O)c(S(=O)(=O)O)c2)c2c(Br)c(Br)c(Br)c(Br)c21`, the Potency entry was “inactive”.

For `CC(C)N(CCC(C(N)=O)(c1ccccc1)c1ccccn1)C(C)C` (stereo not given), the Potency entry is “inactive”.

Take `CCOP(=S)(OCC)Oc1ccc2c(C)c(Cl)c(=O)oc2c1`: the Potency entry is “inactive”.

With `Nc1ccccc1C(=O)O`, the Potency entry was “inactive”.

As for `Oc1ccc(Cl)cc1`, the Potency result was “inactive”.

Turning to `COP(=S)(OC)Oc1ccc(SC)c(C)c1`, the Potency entry is “inactive”.

Take `O=P1(N(CCCl)CCCl)NCCCO1` (stereo not given): the Potency result was “inactive”.

For `CCc1cc2c(s1)-n1c(C)nnc1CN=C2c1ccccc1Cl`, the Potency entry is “inactive”.

Consider `Cc1ncsc1CCCl`, for which the Potency entry was “inactive”.

`CC(Cc1ccccc1)N(C)Cc1ccco1` (stereo not given): the Potency entry is “inactive”.

Turning to `COC(=O)[C@@H](N)CCCN/C(N)=N/[N+](=O)[O-]`, the Potency entry was “inactive”.

`COc1ccc2c(c1OC)C(=O)O[C@H]2[C@@H]1c2cc3c(cc2CCN1C)OCO3`: the Potency entry was “inactive”.

On to `CCC1(CC)C(=O)C=CNC1=O`, for which the Potency entry was “inactive”.

As for `CCC1(c2ccccc2)C(=O)N(COC)C(=O)N(COC)C1=O`, the Potency result is “inactive”.

In the case of `COc1cc(OC)c(OC)cc1C=O`, the Potency result is “inactive”.

On to `[N-]=[N+]=CC(=O)OC[C@H](N)C(=O)O`, for which the Potency entry is “inactive”.

For `CNCC(=O)c1ccc(O)c(O)c1`, the Potency entry was “inactive”.

Consider `O=c1[nH]c2ccccc2n1C1CCNCC1`, for which the Potency entry was “inactive”.

As to `O=C(O)c1ccc(=O)[nH]c1`, the Potency result was “inactive”.

Take `CC(=O)OCC1=C(C(=O)O)N2C(=O)[C@@H](N)[C@H]2SC1`: the Potency result was “inactive”.

Regarding `O=c1oc2ccccc2c(O)c1Cc1c(O)c2ccccc2oc1=O`, the Potency entry is “inactive”.

With `C[C@](O)(CS(=O)(=O)c1ccc(F)cc1)C(=O)Nc1ccc(C#N)c(C(F)(F)F)c1`, the Potency is 2960 nM (active).

In the case of `CC(=O)NC1CCSC1=O` (stereo not given), the Potency entry is “inactive”.

On to `O=C(O)CCCc1ccc(N(CCCl)CCCl)cc1`, for which the Potency entry is “inactive”.
